The values that follow come from PubChem BioAssay.

SMILES strings stand for the structures. Activity calls are given as the source filed them.

In assay [1] the test system is Human papillomavirus type 1a protein E7 (residues 44-93). The assay can be described thus: HPV1a E7 fragment binders on microarrays, primary screen, biochemical, small-molecule microarray, residues 44-93, 635 nm fluorescence (AID 1108).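 Further: E7 fragment applied at 1 µg/mL in TBST for 1 h at 4 C; score combines spot fluorescence with its signal to noise ratio.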 The conditions noted are these: small-molecule microarray binding, fluorescence 635 nm; higher = more signal.
Assay [2] in a line: modulators of HCV replicon luciferase signal, primary screen, HCV replication inhibitor project, Huh7 cells, luciferase reporter (AID 1109).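 Further: huh7 hepatoma cells harbouring a luciferase neomycin HCV replicon reporter; luciferase luminescence as measure of HCV replicon replication; test concentration not given here.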 The conditions noted are these: 48 h, higher = more signal.
The target in assay [3] is Left-right determination factor 2 (Homo sapiens) (UniProt O00292). The assay can be described thus: LEFTY2 binders on small-molecule microarrays, primary screen, biochemical, small-molecule microarray, 635 nm fluorescence scan (AID 1110). The note with it: LEFTY2 binding, higher = more signal.
Chain of Left-right determination factor 2 (Homo sapiens) (O00292 whole entry, looked up): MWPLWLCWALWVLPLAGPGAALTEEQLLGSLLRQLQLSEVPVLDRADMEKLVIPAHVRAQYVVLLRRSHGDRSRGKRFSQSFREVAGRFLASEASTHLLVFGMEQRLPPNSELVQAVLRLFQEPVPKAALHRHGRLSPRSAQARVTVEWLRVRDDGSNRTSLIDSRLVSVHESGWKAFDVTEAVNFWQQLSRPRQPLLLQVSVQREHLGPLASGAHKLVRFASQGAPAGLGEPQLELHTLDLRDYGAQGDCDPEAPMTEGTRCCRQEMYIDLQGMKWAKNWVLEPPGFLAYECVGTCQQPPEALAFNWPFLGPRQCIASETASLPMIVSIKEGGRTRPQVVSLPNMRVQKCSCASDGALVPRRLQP
Assay [4] addresses Calmodulin-1 (Homo sapiens) (UniProt P0DP23). Put plainly: CALM1 binders on microarrays, EGTA buffer, profiling panel, biochemical, small-molecule microarray, Cy5-labelled CALM1 (AID 1111).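 Further: labelled calmodulin applied in Tris saline Tween buffer holding calcium plus EGTA and DTT.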 The conditions noted are these: Cy5-CALM1 binding fluorescence, higher = more signal.
The target is the same in assay [5]. Put plainly: calcium-bound CALM1 binders on microarrays, profiling panel, artefact control for SMM control-protein annotation, biochemical, small-molecule microarray, Cy5-labelled CALM1, plus calcium (AID 1112).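 Further: score merges spot fluorescence with signal to noise from triplicate slides.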 The note with it: Cy5-CALM1 binding fluorescence, higher = more signal.
Assay [6] can be described thus: small-molecule microarray binders of probe aWnt5a, primary screen, biochemical, biotinylated probe, 635/667 nm fluorescence (AID 1113).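 Further: score merges 667 nm fluorescence intensity with signal-to-noise per printed feature.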 The conditions noted are these: higher = more signal.
The nature of assay [7]: small-molecule microarray binders of probe aShh, primary screen, biochemical, biotinylated probe, 635/667 nm fluorescence (AID 1114).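 Further: probe is biotin-labelled aShh protein from a stem cell growth factor screen; measures binding of labelled protein to compounds printed on the slide; score merges feature fluorescence at 667 nm with signal-to-noise.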 The note with it: higher = more signal.
Assay [8] can be described thus: small-molecule microarray binders of probe aNog, primary screen, biochemical, biotinylated probe, 635/667 nm fluorescence (AID 1115).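 Further: probe is biotinylated aNog protein used at 0.15 µg/mL for 1 h at 4 C; z-score combines 667 nm fluorescence of each spot with its signal to noise.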 The note with it: higher = more signal.
Assay [9] addresses Torsin-1A-interacting protein 1 (Homo sapiens) (UniProt Q5JTV8). Put plainly: LAP1 binders from COS7 cell lysate, primary screen, small-molecule microarray, 635/667 nm fluorescence (AID 1116). The conditions noted are these: COS7-hLAP1 lysate binding, 635 nm fluorescence, higher = more signal.
In assay [10] the target is Alpha-bungarotoxin (Bungarus multicinctus) (UniProt P60615). Put plainly: alpha-bungarotoxin binders on microarray, profiling panel, artefact control for SMM control protein annotation, biochemical, small-molecule microarray, Alexa647 label, 635/667 nm fluorescence (AID 1117). The conditions noted are these: alpha-BTX-A647 binding fluorescence, higher = more signal.
Chain of Alpha-bungarotoxin (Bungarus multicinctus) (P60615 whole entry, looked up): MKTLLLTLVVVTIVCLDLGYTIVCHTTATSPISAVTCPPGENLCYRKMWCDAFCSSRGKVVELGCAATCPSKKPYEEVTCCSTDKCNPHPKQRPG
For the next assay, the target named is Albumin (Bos taurus) (UniProt P02769). Put plainly: bovine serum albumin binders on microarray, profiling panel, artefact control for SMM control protein annotation, biochemical, small-molecule microarray, Alexa647 label, 635/667 nm fluorescence (AID 1118).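 Further: score merges 667 nm emission intensity and signal-to-noise per printed compound spot.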 The note with it: BSA-A647 binding, fluorescence 635 nm, higher = more signal.
Chain of Albumin (Bos taurus) (P02769 whole entry, looked up): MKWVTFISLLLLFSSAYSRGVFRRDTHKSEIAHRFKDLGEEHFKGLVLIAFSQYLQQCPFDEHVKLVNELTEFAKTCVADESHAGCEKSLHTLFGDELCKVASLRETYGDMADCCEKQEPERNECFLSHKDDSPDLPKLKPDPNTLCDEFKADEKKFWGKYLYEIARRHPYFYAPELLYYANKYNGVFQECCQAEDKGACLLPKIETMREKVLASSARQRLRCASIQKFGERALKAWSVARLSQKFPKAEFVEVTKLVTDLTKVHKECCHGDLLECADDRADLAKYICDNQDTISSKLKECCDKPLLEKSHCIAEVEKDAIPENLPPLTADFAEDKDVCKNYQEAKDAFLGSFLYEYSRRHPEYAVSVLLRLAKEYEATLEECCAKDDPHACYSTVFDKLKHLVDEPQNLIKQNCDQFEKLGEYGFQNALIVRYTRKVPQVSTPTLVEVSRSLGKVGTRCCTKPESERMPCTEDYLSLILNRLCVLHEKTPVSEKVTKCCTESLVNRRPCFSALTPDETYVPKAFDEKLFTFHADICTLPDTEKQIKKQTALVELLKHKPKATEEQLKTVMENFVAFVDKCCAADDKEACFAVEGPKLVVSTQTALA
Assay [11] can be described thus: small-molecule microarray binders of probe aXIP, primary screen, biochemical, NeuroSMM set, 635/667 nm fluorescence (AID 1119).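 Further: probe is the protein aXip251-270 applied at 1 µg/mL to compound-printed slides; binding of probe to printed compounds measured as 667 nm fluorescence plus signal to noise.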 The conditions noted are these: higher = more signal, called active from +8 up or from −8 down.
Assay [12] is described as follows: small-molecule binders of probe aNOTCH3, primary screen, biochemical, small-molecule microarray, 635/667 nm fluorescence (AID 1120).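 Further: probe is a biotin-tagged antibody raised against NOTCH3 rather than NOTCH3 protein; score merges spot fluorescence near 667 nm with spot signal to noise.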 The note with it: higher = more signal.
Assay [13] can be described thus: small-molecule binders of probe aNOTCH2, primary screen, biochemical, small-molecule microarray, 635/667 nm fluorescence (AID 1121).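 Further: score merges feature fluorescence read at 667 nm with its signal to noise.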 The note with it: higher = more signal.
Assay [14] concerns the target Carbonic anhydrase 2 (Homo sapiens) (UniProt P00918). Put plainly: CAII small-molecule binders, profiling panel, biochemical, small-molecule microarray, Alexa647-labelled CAII (AID 1122). The note with it: CAII-A647 binding fluorescence, higher = more signal.
Assay [15] in a line: COS7 lysate on small-molecule microarray, probe aHis, 635 nm (AID 1123).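 Further: z-score combines 667nm fluorescence intensity with signal-to-noise per printed compound spot.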 The note with it: COS7 cell lysate, fluorescence, higher = more signal.
Assay [16] is described as follows: compound binding in COS7 lysate, probe aLAP1, primary screen, cell lysate, small-molecule microarray (AID 1124).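 Further: lysate comes from COS7 cells expressing LAP1 and is applied at 0.3 µg/mL; score merges spot fluorescence near 667 nm with signal-to-noise over triplicate slides.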 The note with it: probe aLAP1, fluorescence, higher = more signal.
The next assay relates to Sam68 (KHDRBS1). The assay can be described thus: Sam68 small-molecule binders, primary screen, biochemical, small-molecule microarray, 635 nm fluorescence (AID 1125).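 Further: score merges 667 nm channel intensity with signal to noise over triplicate slides.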 The conditions noted are these: small-molecule microarray binding, higher = more signal.
The test system of assay [17] is Chordin-like protein 2 (CHRDL2). The assay can be described thus: CHRDL2 small-molecule binders, primary screen, biochemical, small-molecule microarray, 635 nm fluorescence (AID 1126).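 Further: printed compound slides probed with Chrdl2 protein at 4 µg/mL for 1 h at 4 C; score merges 667 nm emission intensity with signal to noise over three replicate slides.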 The conditions noted are these: small-molecule microarray binding, fluorescence 635 nm; higher = more signal.
The target in assay [18] is Concanavalin-A (Canavalia ensiformis) (UniProt P02866). The assay can be described thus: ConA small-molecule binders, primary screen, artefact control for SMM control protein annotation, biochemical, small-molecule microarray, Alexa647 label, 635 nm (AID 1127).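 Further: z combines 667 nm emission intensity with signal-to-noise across three replicate slides.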 The conditions noted are these: ConA-A647 binding fluorescence, higher = more signal.
Chain of Concanavalin-A (Canavalia ensiformis) (P02866 whole entry, looked up): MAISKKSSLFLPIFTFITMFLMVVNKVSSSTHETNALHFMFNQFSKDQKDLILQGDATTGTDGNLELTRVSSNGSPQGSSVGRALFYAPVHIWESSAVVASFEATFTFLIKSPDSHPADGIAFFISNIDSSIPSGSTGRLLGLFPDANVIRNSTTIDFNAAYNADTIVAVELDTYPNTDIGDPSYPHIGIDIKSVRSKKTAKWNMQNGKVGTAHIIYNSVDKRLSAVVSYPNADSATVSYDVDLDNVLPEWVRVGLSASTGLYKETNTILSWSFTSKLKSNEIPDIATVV

Chain of Torsin-1A-interacting protein 1 (Homo sapiens) (Q5JTV8 whole entry, looked up): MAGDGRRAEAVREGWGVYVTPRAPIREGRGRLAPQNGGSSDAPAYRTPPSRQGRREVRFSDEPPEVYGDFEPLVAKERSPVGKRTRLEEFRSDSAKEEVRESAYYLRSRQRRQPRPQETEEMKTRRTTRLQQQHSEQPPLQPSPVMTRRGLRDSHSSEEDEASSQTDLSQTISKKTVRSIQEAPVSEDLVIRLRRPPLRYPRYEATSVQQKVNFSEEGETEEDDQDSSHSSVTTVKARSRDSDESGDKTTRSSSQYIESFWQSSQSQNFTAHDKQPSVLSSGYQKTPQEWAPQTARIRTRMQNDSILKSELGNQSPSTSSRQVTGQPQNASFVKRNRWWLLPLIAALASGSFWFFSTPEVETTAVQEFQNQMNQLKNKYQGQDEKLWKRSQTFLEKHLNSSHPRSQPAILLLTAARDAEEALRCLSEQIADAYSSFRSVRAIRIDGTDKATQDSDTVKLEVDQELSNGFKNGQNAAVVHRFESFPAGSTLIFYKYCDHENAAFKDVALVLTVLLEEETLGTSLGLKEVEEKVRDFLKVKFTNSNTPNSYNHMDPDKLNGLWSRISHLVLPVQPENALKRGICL

For `CCCCC(=C=CC[C@H](O)c1cccc(OCCO)c1)C[C@H](O)COCc1ccccc1`, the composite z-score in assay [1] was 0.49; in assay [3], -0.466; in assay [4], -0.59; in [5], -0.897; in [6], -0.148; in assay [7], -0.154. Also, the composite z-score is -0.397 in assay [8]; -0.432 in assay [9]; -0.283 in assay [10]; 0.92 with Albumin (Bos taurus); -0.179 in [12]; -0.107 in assay [13]. The composite z-score in [14] is 0.697; in assay [15] it was 0.972; in [16] it was -0.501; in the assay on Sam68 (KHDRBS1), 0.435; in [17], -0.592; in assay [18], 0.0194. The compound also returned a z-score in assay [2] of -1.88. For the same compound, the composite Z-score in assay [11] was 0.11 (inactive).

On to `CC1CC/C=C\[C@H]2OC34C=CCN(c5ccc(Cl)cc5)C(=O)[C@H]3N(C(CO)C(C)C)C(=O)[C@]4(C)C2C(=O)O1` (stereo not given in full), for which the composite z-score in [1] was -0.806; in [3], -1.22; in [4] it was -0.505; in assay [5], 0.0376; in assay [6], -0.152; in [7], -0.154. In addition, the composite z-score is -0.679 in assay [8]; 0.184 in assay [9]; -0.59 in [10]; 0.788 with Albumin (Bos taurus); -0.28 in assay [12]; -0.174 in [13]. The composite z-score was 0.859 in [14]; 0.253 in assay [15]; 0.438 in assay [16]; -0.932 with Sam68 (KHDRBS1); -0.169 in [17]; -0.983 in [18]. In assay [2], this compound returned a z-score of -0.392. For the same compound, the composite Z-score in assay [11] was -0.0965 (inactive).

Turning to `C=C(/C(=C/C[C@@H](OC(=O)c1ccncc1)c1ccccc1OCCO)c1cnc2ccccc2c1)C(C)C`, the composite z-score is 1.4 in assay [1]; 0.935 in assay [3]; 0.273 in assay [4]; -0.531 in assay [5]; 0.0044 in [6]; -0.195 in assay [7]. In addition, the composite z-score stood at 0.0588 in assay [8]; 1.23 in [9]; 3.08 in assay [10]; 0.635 with Albumin (Bos taurus); 0.306 in assay [12]; 0.0002 in assay [13]. Also, the composite z-score in assay [14] turned out to be 0.935; in assay [15] it was 1.5; in [16] it was 0.497; in the assay on Sam68 (KHDRBS1), 1.3; in assay [17] it was 1.45; in assay [18], 1.19. Besides, the z-score in assay [2] is -4.46. Moreover, the composite Z-score in assay [11] is 0.718 (inactive).

Turning to `C=CCC(OC(C)=O)[C@@H]1[C@@H](N(Cc2ccc(-c3ccccc3)cc2)C(=O)c2cccc3ccccc23)c2cc(OCCCO)ccc2N1C(=O)c1ccc2ccccc2n1` (stereo not given in full), the composite z-score was 0.0254 in assay [1]; -0.319 in assay [3]; 0.367 in [4]; 1.01 in [5]; -0.224 in assay [6]; -0.2 in [7]. For the same compound, the composite z-score in assay [8] was -0.158; in assay [9], 0.0708; in assay [10] it was 0.382; with Albumin (Bos taurus), 0.028; in assay [12] it was 0.0306; in assay [13], -0.16. Further, the composite z-score is 0.212 in [14]; 0.621 in assay [15]; 0.546 in assay [16]; -0.168 with Sam68 (KHDRBS1); 0.165 in assay [17]; -0.0782 in assay [18]. The same compound came in with a z-score in [2] of -0.281. Also, the composite Z-score in assay [11] was -0.119 (inactive).

For `CC(C)(C)OC(=O)CC[C@]1(C(=O)N2CCCCC2)N=C(c2ccc(OCCCO)cc2)O[C@H]1c1ccccc1CN=[N+]=[N-]`, the composite z-score in [1] turned out to be 0.804; in assay [3], 0.888; in assay [4], 0.958; in [5], 0.566; in assay [6] it was 0.0044; in assay [7], 0.439. Moreover, the composite z-score in assay [8] was found to be 0.659; in assay [9], 2.52; in assay [10], 0.12; with Albumin (Bos taurus), 0.982; in assay [12], 0.516; in assay [13], 0.381. Besides, the composite z-score in [14] stood at 0.801; in assay [15], 2.74; in [16], 0.762; in the assay with Sam68 (KHDRBS1), 1.3; in assay [17], 0.388; in assay [18] it was 1.2. The compound further had a z-score in assay [2] of -2.03. Moreover, the composite Z-score in assay [11] was -0.43 (inactive).
